Assay results as given in the supplement of paper PMC11732987, “Enantioselective OTUD7B fragment discovery through chemoproteomics screening and high-throughput optimisation” (Communications Chemistry, 2025).

What was measured:
Experiment in all cases: log2 ratio of Biotin-Ahx-Ub-VS probe labelling (fragment/DMSO); higher = less target engagement (more negative = stronger competition), active = hit call of the paper (q ≤ 0.05, log2 ratio ≤ -1)
Conditions in all cases: compound concentration: 200 uM; treatment time: 3 h
USP19 = molecular target: T1, USP19 (UniProt O94966)
T1 sequence (whole entry): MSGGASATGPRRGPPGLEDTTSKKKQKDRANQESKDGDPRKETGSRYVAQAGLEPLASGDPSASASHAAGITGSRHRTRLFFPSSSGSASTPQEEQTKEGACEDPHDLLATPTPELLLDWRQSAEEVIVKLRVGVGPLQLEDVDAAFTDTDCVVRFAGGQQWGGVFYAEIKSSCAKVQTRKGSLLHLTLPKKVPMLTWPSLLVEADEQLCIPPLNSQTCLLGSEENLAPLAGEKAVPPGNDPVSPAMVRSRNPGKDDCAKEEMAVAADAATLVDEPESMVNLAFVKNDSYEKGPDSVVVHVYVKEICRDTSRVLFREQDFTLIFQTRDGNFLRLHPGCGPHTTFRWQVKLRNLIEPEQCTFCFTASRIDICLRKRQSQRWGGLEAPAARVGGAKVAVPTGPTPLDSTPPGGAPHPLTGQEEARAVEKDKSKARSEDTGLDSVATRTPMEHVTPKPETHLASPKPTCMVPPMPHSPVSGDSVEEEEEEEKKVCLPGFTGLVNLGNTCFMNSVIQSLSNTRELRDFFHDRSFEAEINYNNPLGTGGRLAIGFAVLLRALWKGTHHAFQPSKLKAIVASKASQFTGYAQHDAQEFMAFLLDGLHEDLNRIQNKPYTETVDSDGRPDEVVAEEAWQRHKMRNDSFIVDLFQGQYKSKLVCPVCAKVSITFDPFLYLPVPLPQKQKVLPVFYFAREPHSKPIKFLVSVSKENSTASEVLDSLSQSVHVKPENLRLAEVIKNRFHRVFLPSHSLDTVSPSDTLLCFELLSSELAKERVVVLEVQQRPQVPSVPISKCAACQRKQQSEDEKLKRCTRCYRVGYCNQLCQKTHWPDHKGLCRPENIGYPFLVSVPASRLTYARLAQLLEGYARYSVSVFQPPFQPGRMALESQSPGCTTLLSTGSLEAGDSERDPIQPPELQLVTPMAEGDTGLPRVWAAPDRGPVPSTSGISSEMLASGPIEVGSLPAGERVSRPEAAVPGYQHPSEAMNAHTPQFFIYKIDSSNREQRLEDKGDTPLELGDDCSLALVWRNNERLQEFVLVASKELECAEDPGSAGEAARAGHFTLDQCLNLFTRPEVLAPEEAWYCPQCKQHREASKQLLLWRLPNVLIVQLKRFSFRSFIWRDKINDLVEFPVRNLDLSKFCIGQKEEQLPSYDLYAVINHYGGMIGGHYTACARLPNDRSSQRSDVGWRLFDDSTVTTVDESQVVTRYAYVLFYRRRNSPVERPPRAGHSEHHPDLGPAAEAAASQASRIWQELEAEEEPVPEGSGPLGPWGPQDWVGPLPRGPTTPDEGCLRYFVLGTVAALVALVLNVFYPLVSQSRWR
Method in brief: (§1)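 HEK293T lysate, 495 µg per sample in Tris/CHAPS/IGEPAL buffer with protease inhibitors, was treated in triplicate with fragment at 200 µM or vehicle for 3 h and then with Biotin-Ahx-Ub-VS at 0.5 µM final for 1 h. Labelled DUBs were NeutrAvidin-enriched, digested with LysC and trypsin, and run by diaPASEF LC-MS/MS. Spectronaut label-free quantities were global-median-normalised, and values are average log2 fragment/vehicle ratios by unpaired t-test on proteins with ≥2 unique peptides.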

USP24 = USP24 (UniProt Q9UPU5)
Sequence of USP24 (Q9UPU5 whole entry): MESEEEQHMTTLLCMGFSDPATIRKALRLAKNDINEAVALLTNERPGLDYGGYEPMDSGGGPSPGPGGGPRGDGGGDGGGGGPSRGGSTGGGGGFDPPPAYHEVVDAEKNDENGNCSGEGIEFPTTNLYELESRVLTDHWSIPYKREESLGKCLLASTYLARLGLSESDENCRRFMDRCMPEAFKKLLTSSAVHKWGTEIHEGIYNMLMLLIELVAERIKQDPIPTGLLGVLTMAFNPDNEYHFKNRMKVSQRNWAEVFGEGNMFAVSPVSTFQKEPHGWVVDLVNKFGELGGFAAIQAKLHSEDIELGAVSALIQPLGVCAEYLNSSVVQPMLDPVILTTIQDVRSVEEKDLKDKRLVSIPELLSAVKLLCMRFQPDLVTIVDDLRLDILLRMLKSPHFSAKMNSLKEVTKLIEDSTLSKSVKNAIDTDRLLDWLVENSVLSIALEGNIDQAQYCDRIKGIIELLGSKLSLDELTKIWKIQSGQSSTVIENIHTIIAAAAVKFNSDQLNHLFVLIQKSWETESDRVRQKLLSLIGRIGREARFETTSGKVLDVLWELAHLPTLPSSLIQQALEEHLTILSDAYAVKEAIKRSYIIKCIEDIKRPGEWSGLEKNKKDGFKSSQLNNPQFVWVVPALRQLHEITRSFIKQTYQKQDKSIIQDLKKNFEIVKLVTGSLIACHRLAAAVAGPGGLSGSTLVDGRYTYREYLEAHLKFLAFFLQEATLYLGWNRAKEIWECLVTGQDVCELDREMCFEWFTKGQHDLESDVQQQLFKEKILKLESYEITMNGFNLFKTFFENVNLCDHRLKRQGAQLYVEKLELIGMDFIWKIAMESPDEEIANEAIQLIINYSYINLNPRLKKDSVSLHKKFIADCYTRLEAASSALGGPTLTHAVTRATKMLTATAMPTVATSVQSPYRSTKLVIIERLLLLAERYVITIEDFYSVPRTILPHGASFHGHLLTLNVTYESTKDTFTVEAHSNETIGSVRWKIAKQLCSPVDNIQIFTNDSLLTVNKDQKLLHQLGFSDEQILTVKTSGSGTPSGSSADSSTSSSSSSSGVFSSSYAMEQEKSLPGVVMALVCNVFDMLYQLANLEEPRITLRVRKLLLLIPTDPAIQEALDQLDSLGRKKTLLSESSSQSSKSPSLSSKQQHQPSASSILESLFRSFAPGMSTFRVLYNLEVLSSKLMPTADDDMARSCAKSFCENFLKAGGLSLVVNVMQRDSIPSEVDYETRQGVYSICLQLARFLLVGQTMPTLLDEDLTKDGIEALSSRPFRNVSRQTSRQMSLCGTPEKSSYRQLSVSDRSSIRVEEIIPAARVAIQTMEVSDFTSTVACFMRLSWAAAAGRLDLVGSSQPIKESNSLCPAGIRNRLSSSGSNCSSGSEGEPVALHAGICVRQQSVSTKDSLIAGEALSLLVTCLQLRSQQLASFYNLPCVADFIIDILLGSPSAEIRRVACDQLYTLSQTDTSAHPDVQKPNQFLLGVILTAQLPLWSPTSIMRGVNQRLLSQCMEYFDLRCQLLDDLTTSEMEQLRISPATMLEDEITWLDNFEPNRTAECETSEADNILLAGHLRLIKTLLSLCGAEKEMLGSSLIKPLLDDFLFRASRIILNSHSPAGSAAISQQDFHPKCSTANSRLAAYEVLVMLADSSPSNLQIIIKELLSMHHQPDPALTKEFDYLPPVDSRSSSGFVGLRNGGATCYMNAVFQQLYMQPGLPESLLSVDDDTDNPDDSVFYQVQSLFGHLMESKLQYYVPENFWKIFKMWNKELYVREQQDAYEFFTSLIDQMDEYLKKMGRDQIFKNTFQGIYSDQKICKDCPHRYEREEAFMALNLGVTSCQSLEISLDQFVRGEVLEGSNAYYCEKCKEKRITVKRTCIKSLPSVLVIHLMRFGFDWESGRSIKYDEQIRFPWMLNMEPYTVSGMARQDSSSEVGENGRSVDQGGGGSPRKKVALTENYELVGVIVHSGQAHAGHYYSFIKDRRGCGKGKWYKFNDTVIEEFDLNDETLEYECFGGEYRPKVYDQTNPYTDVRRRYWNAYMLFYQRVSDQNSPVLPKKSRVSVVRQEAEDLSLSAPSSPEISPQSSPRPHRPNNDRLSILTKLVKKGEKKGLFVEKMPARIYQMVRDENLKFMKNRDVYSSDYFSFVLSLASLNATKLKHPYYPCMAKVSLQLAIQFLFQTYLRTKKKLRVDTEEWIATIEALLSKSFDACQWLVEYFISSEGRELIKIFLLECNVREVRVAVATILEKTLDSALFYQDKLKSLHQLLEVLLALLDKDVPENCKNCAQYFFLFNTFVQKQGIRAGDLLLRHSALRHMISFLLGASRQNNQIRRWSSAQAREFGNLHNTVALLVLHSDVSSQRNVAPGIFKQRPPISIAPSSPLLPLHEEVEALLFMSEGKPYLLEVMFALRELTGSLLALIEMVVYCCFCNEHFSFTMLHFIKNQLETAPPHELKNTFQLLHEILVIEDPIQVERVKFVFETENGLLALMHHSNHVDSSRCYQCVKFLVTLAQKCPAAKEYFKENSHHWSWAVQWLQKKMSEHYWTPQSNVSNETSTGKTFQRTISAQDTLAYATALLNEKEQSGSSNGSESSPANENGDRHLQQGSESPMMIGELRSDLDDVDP
Method in brief: as §1

USP25 = molecular target: T2, USP25 (UniProt Q9UHP3)
T2 sequence (whole entry): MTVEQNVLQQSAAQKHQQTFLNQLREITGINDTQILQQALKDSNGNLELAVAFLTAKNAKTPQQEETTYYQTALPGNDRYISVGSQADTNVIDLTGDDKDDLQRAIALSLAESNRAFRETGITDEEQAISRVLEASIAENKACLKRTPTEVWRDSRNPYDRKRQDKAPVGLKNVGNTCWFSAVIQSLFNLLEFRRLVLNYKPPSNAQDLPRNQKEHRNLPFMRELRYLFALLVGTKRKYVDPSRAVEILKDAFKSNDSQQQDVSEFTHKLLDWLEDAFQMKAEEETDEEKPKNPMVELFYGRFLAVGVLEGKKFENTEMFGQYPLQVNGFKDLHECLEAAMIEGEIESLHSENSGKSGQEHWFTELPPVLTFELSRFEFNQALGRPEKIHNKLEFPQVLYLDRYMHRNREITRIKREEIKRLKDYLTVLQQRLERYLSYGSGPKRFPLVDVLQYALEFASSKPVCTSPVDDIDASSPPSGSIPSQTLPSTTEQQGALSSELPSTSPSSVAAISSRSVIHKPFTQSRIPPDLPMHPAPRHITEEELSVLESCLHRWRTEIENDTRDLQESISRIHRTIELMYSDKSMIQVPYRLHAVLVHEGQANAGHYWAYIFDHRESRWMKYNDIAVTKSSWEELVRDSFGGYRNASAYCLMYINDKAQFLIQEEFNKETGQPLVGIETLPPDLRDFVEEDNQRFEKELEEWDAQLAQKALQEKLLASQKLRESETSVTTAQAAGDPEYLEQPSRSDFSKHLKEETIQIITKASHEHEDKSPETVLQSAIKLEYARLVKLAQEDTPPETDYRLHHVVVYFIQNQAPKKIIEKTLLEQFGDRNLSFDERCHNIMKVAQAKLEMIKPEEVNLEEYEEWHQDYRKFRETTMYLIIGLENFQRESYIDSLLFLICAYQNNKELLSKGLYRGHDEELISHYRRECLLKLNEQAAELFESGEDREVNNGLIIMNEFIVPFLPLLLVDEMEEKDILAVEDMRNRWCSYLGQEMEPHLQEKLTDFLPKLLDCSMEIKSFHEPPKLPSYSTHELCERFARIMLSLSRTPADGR
Method in brief: as §1

USP28 = molecular target: T3, USP28 (UniProt Q96RU2)
T3 sequence (whole entry): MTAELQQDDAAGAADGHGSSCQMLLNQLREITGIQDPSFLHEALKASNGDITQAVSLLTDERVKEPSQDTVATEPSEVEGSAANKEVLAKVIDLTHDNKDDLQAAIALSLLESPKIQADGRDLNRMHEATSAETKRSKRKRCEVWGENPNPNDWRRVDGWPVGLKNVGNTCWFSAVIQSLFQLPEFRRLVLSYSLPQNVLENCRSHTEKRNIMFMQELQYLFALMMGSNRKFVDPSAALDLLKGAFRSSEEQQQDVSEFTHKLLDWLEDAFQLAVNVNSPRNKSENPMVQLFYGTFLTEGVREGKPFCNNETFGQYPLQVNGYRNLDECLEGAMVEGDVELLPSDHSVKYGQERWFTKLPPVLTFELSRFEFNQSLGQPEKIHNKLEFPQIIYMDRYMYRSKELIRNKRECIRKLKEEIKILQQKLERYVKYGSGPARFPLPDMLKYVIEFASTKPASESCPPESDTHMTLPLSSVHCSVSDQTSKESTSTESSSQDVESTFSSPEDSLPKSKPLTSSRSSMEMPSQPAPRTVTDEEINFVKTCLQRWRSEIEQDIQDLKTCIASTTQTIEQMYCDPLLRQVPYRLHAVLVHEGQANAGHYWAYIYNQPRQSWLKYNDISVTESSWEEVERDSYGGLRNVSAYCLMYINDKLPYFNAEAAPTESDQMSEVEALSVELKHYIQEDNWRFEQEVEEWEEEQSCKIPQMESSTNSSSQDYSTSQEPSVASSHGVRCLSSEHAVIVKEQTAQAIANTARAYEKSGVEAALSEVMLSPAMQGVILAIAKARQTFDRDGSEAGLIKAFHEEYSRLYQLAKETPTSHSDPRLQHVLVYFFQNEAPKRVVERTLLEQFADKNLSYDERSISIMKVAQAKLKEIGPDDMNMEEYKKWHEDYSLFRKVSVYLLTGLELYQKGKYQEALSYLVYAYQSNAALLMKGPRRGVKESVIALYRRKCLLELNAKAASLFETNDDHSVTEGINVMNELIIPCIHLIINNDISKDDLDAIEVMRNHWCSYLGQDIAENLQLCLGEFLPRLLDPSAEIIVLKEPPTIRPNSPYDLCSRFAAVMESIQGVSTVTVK
Method in brief: as §1

Measured: log2 ratio of Biotin-Ahx-Ub-VS probe labelling

CS(=O)(=O)N1CCCN(C(=O)CCl)CC1
inactive: USP19 -0.0881 | USP24 -0.0413 | USP25 -0.243 | USP28 -0.549
